# Bioassay records deposited in PubChem BioAssay by several laboratories.
# CCHF vOTU inh – CCHFV vOTU protease inhibition; inhibition, % at 11.5 µM; 370,000 compounds, 0.55% hits; Pep-AMC fluorescence; AID 651958; in the data active = inhibition above about 30%; note: 0% = vehicle wells with enzyme and 100% = no enzyme wells
# SSB-PriA inh – inhibitors of Klebsiella pneumoniae PriA binding to SSB C-terminal tail; AlphaScreen SSBct-PriA binding, biotinylated peptide; AID 1272365; inhibition, % at 33 µM; 430,000 compounds, 0.6% hits; in the data active = inhibition mostly above about 37%, no sharp cut-off; inactive = mostly below about 20%;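 note: plate controls were negative control peptide for no effect and reference peptide for full effect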
# Sa ugtP lethal – growth inhibition of S. aureus ugtP deletion strain; S. aureus RN4220 ugtP deletion, OD600 growth, 16 h; growth inhibition, % (test concentration not listed); 330,000 compounds, 0.54% hits; AID 1259309; in the data active = growth inhibition above about 68%;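 note: plate controls were untreated wells for no effect and antibiotic for full effect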
# RN4220 kill – S. aureus RN4220 growth inhibition; AID 1259311; 330,000 compounds, 0.33% hits; inhibition, % (no concentration beside the values); OD600, 16 h; in the data active = inhibition above about 85%;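 note: plate controls were untreated cells for no effect and reference antibiotic for full effect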
# Mtb hypoxia inh – inhibitors of hypoxia-regulated fluorescent reporter in Mycobacterium tuberculosis; M. tuberculosis hypoxia-regulated fluorescent reporter, fluorescence; 300,000 compounds, 0.1% hits; AID 1159583; fluorescence inhibition, % (test concentration not listed); in the data active = fluorescence inhibition mostly above about 23%, no sharp cut-off; inactive = mostly below about 17%
# The depositor's hits bear a star; i = inactive; . = no result shown; ! = not active in a repeat. This is a sample that favours compounds with a hit; in the whole collection about 1.4% have one here.
SMILES,CCHF vOTU inh,SSB-PriA inh,Sa ugtP lethal,RN4220 kill,Mtb hypoxia inh
COc1ccc(F)cc1S(=O)(=O)NCCOc1ccc2c(c1)OCO2,.,8.0,.,.,.
CN(C)c1ccc(Cc2cc3c(O)ccc(O)c3cc(Cc3ccc(N(C)C)cc3)c2=O)cc1,33.9*,14.2,.,.,.
Cc1ccc2c(c1)c(-c1ccccc1)c(-c1ccccc1)n2CC(O)CNC1CCCC1 (centres undefined),.,61.0*,.,.,.
COc1ccccc1-c1noc(C2CN(C(=O)NCc3cccs3)C2)n1,.,-11.0,.,.,.
COc1ccc(-c2cn3c(C)c(C(=O)N(C)c4ccccc4)sc3n2)cc1,.,38.0*,.,.,.
O=[N+]([O-])c1cc(CN2CCCC2)c2cccnc2c1O,.,90.2*,.,.,.
c1ccc(-c2nnc(SCC3CCCCO3)nc2-c2ccccc2)cc1 (centres undefined),4.7,-6.2,93.7*,2.8,10.3
Cn1nccc1C(=O)N1CCN(c2nc3c(F)cccc3s2)CC1,.,-14.0,.,.,.
CCOC(=O)C(Cc1nc(OCc2ccccc2)cc(OCc2ccccc2)n1)=NO,-7.1,-17.9,87.4*,-0.9,5.5
CN(/N=C/c1cc([N+](=O)[O-])ccc1O)c1ccccc1,-5.4,.,.,.,.
NCCN1CCN(c2ccc(F)cc2)CC1,.,31.0,.,.,.
Cc1nc(-c2ccc(S(=O)(=O)Nc3ccc(Br)cc3Cl)s2)cs1,6.5,-9.8,83.3,96.2*,-9.0
O=C(Nc1nc(C(=O)NC2CCCCCC2)co1)c1ccncc1,.,-11.0,.,.,.
Cc1cnc(C(=O)OCC(=O)Nc2cccc3ccccc23)cn1,-7.0,-9.9,3.7,4.4,26.1*
CN1CCN(S(=O)(=O)c2ccc(NC(=S)NC(=O)c3ccccc3)cc2)CC1,13.5,-3.8,46.4,-1.9,.
COc1ccc(CC(N)c2csc(NC(=O)NCc3ccccc3)n2)cc1 (centres undefined),7.5,.,.,.,.
O=C(NN=Cc1sc(N2CCOCC2)nc1-c1ccccc1)c1cccc(S(=O)(=O)N2CCOCC2)c1,.,.,11.6,4.4,-11.3
CN(C)c1ccc(C=NNC(=O)CCc2c[nH]c3ccccc23)cc1,.,2.5,4.5,4.3,5.4
CSc1ncccc1C(=O)OCC(=O)N1CC2(C)CC1CC(C)(C)C2 (centres undefined),-7.8,-6.8,-5.9,2.4,7.4
O=[N+]([O-])c1c(NCCCO)cc(Sc2nc3ccccc3s2)c2nonc12,.,-15.1,100.6*,87.4*,20.8
CCOc1ccc(NC(=O)CC(=O)Nc2ccc(OCC)cc2)cc1,-5.6,-19.1,-3.9,-0.3,-9.5
O=C1NC2(CCN(S(=O)(=O)c3ccccc3Cl)CC2)C(=O)N1CCc1ccccc1,.,-2.0,.,.,.
O=C(/C=C/c1cccs1)N(CCn1cccn1)c1nc2ccccc2s1,.,12.0,.,.,.
COC(=O)C1CCN(c2c([N+](=O)[O-])cc(C(F)(F)F)cc2[N+](=O)[O-])CC1,12.1,58.7*,16.4,-1.7,.
O=C(Nc1nc(-c2ccccn2)cs1)c1ccccc1C(F)(F)F,.,88.2*,.,.,.
SMILES,CCHF vOTU inh,SSB-PriA inh,Sa ugtP lethal,RN4220 kill,Mtb hypoxia inh
O=C(/C=C(\O)c1ccc(Cl)cc1)C(=O)NNC(=O)C(O)(c1ccccc1)c1ccccc1,.,.,92.0*,-6.1,.
COc1ccc(-c2coc3c(C)c4oc(=O)c(CC(=O)O)c(C)c4cc23)cc1,-7.0,-5.7,100.2*,92.8*,8.9
COc1ccc(OC)c2[nH]c(=O)c(CCNC(=O)c3ccco3)cc12,.,1.0,.,.,.
Cn1c(/C=C/c2ccc([N+](=O)[O-])o2)nc2ccccc2c1=O,.,-4.3,96.6*,99.0*,.
NC(=O)/C(N=Nc1ccccc1)=N/Nc1ccccc1,19.6,.,.,.,.
CC1CCC(C(C)C)C(OC(=O)Cn2c(-c3ccc(F)cc3)[n+](C)c3ccccc32)C1 (centres undefined),14.4,-2.8,100.2*,96.9*,.
COc1ccccc1C=NNC(=O)CC(=O)NCCc1ccccc1,.,0.6,6.5,4.8,6.5
CCc1ccccc1NS(=O)(=O)c1ccc(SC)cc1,-8.3,-19.5,89.1*,94.8*,10.7
CCSc1nc(O)cc(=O)[nH]1,-10.8,24.3,.,.,.
